Results as given in PubChem BioAssay (EPA / NIEHS).
Values joined by “and” are separate entries in the source; they are usually repeats but may differ in a detail not shown here. Identical values can stand only once. Inconclusive results are not listed. A structure can be active in one record and inactive in another. Active and inactive are the calls of the source. The calls were made as follows, unless noted: active = hit-call score of the fitted dose curve at least 0.9, where 1 is the maximum; inactive = score below 0.9.

Tests used:
[1] = BSK_BT_PBMCCytotoxicity: PBMC Cytotoxicity Assessment in the BioMAP Diversity Plus: BT Assay (AID 2284225); conditions: primary human B cells with PBMC;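 also: PBMC viability measured by Alamar Blue dye reduction fluorescence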
Method in brief: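 Primary human co-culture of B cells and PBMC, pre-dosed 1 h then activated with SEB and TSST-1. Cytotoxicity is taken from Alamar Blue dye reduction, added for 6 h at the end of a 90 h incubation.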

[2] = read-out: Secreted IgG (sIgG), gene 3500; experiment: BSK_BT_sIgG: BioMAP Diversity Plus: BT Assay for Secreted IgG (sIgG) Biomarker Activity (AID 2284226); conditions: primary human B cells with PBMC
Method in brief: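 Human B cell/PBMC co-culture; compound exposure 24 h; sIgG by ELISA; gain-of-signal fit vs DMSO baseline.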

[3] = BSK_BT_Bcell_Proliferation: Viability Assessment in the BioMAP Diversity Plus: BT Assay for B cell Proliferation (AID 2284227); conditions: primary human B cells with PBMC
Method in brief: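 Human B cells co-cultured with PBMC were dosed with test chemicals and relative cell number was quantified by SRB staining at 72 h. Cells were fixed in 10% TCA, stained with 0.1% SRB and read at 560 nm. Activity was fitted in the positive direction against DMSO.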

[4] = read-out: Interleukin 6 (IL6), IL6 (gene 3569); experiment: BSK_BT_xIL6: BioMAP Diversity Plus: BT Assay for Interleukin 6 (IL6) Biomarker Activity (AID 2284228); conditions: primary human B cells with PBMC
Method in brief: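 B cells and peripheral blood mononuclear cells (human primary co-culture) were dosed with chemical, and after 24 h IL-6 released into the medium was measured by Luminex xMAP. Responses were analysed as gain of signal over DMSO control.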

[5] = read-out: Interleukin 17A (IL17A), IL17A (gene 3605); experiment: BSK_BT_xIL17A: BioMAP Diversity Plus: BT Assay for Interleukin 17A (IL17A) Biomarker Activity (AID 2284229); conditions: primary human B cells with PBMC
Method in brief: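 Secreted IL-17A was the measured endpoint, read by Luminex xMAP multiplex in supernatants of a human B cell/PBMC co-culture harvested 24 h after chemical dosing. Signal increase relative to DMSO defined activity.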

[6] = read-out: Tumor necrosis factor (Homo sapiens) (UniProt P01375); experiment: BSK_BT_xTNFa: BioMAP Diversity Plus: BT Assay for Tumor necrosis factor alpha (TNF-alpha) Biomarker Activity (AID 2284230); conditions: primary human B cells with PBMC
Method in brief: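 B cells with PBMC in co-culture, dosed and sampled at 24 h; secreted TNF-alpha measured by Luminex xMAP bead assay. Activity fitted in the gain direction against DMSO as negative control and baseline.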

[7] = read-out: Vascular cell adhesion molecule 1 (VCAM1), VCAM1 (gene 7412); experiment: BSK_MyoF_VCAM1: BioMAP Diversity Plus: MyoF Assay for Vascular cell adhesion molecule 1 (VCAM1) Biomarker Activity (AID 2284231); conditions: primary human lung fibroblasts
Method in brief: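 ELISA read-out of VCAM-1 on human lung fibroblasts 24 h after chemical treatment, with positive-direction curve fitting relative to DMSO controls. Parallel cultures were stained with sulforhodamine B for total protein to flag overt cytotoxicity.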

[8] = read-out: Collagen I, COL1A1 (gene 1277); experiment: BSK_MyoF_CollagenI: BioMAP Diversity Plus: MyoF Assay for Collagen I Biomarker Activity (AID 2284238); conditions: primary human lung fibroblasts
Method in brief: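 Lung fibroblasts (human primary) dosed, 24 h; Collagen I by ELISA; positive-direction fit vs DMSO control. Parallel SRB total-protein staining (0.1% SRB, 10% TCA fixation, 560 nm) flags overt cytotoxicity.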

[9] = CCTE_Shafer_MEA_dev_correlation_coefficient_mean: CCTE's Neural Network Formation Assay for Mean Correlation Coefficient, Shafer Lab (AID 2284093);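 as to AC50: well mean pairwise spike train correlation integrated as AUC over recording days 5 to 12; potency fitted for loss of correlation relative to DMSO vehicle wells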
Method in brief: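 Spontaneous activity recorded on days 5, 7, 9 and 12 post-plating; pairwise spike correlations are averaged across active electrodes and collapsed to an area-under-curve. Rat cortical cultures are dosed from plating through 12 days, with compound renewed at media changes.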

[10] = CCTE_Mundy_HCI_hNP1_Pro_ResponderAvgInten: CCTE's Proliferation Assay in human neuroprogenitor cells, Mundy Lab (AID 2284224; active = hit-call score of the fitted dose curve at least 0.9, where 1 is the maximum;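 also: human neural progenitor cells hNP1 derived from WA09 embryonic stem cells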)
Method in brief: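 Proliferation read as average intensity of BrdU-positive cells, imaged at 26.25 h post-dosing: chemical exposure started after 40–44 h culture, BrdU during final 4 h, paraformaldehyde fixation. Positive-direction fit relative to DMSO.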

Measured: AC50

Tumor necrosis factor (Homo sapiens), sequence (P01375 whole entry, looked up): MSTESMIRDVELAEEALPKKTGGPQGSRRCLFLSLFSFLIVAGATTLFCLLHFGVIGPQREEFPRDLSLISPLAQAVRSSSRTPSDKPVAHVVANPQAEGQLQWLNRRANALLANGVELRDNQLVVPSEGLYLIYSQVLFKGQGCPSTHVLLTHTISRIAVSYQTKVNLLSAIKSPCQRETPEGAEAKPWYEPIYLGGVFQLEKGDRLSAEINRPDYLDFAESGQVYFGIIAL

CCN(CC)c1ccc(C=O)c(O)c1
active: [2] 20 µM
not listed: [9] | [10]
inactive: all other assays above

OCCCCC(F)(F)C(F)(F)C(F)(F)C(F)(F)F
inactive: all assays above

CNS(=O)(=O)C(F)(F)C(F)(F)C(F)(F)C(F)(F)C(F)(F)C(F)(F)C(F)(F)C(F)(F)F
inactive: [9] | [1] | [2] | [3] | [4] | [5] | [6] | [7] | [8]
active: [2] 27.6 µM | [6] 44.9 µM

NC(=O)C(F)(F)C(F)(F)C(F)(F)C(F)(F)C(N)=O
inactive: [9] | [1] | [2] | [3] | [4] | [5] | [6] | [7] | [8]
active: [6] 0.221 µM

Nc1cc([N+](=O)[O-])cc(Cl)c1O
not listed: [9] | [10]
inactive: all other assays above

C[Si](Cl)(Cl)CCC(F)(F)C(F)(F)C(F)(F)C(F)(F)C(F)(F)C(F)(F)F
inactive: [1] | [2] | [3] | [4] | [5] | [6] | [7] | [8]
active: [6] 3.33 µM

O=C(O)C(F)(F)C(F)(F)C(F)(F)C(F)(F)C(F)(F)C(F)(F)C(F)F
active: [3] 21.8 µM
inactive: [1] | [2] | [3] | [4] | [5] | [6] | [7] | [8]

CCOC(=O)CC(=O)C(F)(F)C(F)(F)F
not listed: [9] | [10]
inactive: all other assays above

FC(F)(F)C(F)(F)C(F)(F)C(F)(F)C(F)(F)C(F)(F)C(F)(F)CCI
not listed: [10]
inactive: all other assays above

OCC(F)(F)C(F)(F)C(F)(F)C(F)(F)C(F)(F)C(F)(F)C(F)(F)C(F)(F)CO
active: [9] 24.1 µM | [1] 46.1 µM and 47.5 µM | [2] 49.8 µM and 47.1 µM | [3] 46.8 µM and 47.9 µM | [4] 48.7 µM | [5] 51.3 µM and 19.6 µM | [6] 45.6 µM and 54 µM | [7] 47.9 µM and 45.4 µM | [8] 40.4 µM
inactive: [8]

O=C(O)C(F)(F)C(F)(F)C(F)(F)OC(F)(F)F
not listed: [10]
inactive: all other assays above

C=CC(=O)OCC(F)(F)C(F)(F)C(F)(F)C(F)(F)C(F)(F)C(F)(F)C(F)(F)C(F)F
active: [1] 32.5 µM and 22.7 µM | [2] 46.2 µM | [3] 44.8 µM and 30 µM | [4] 33.7 µM and 14.4 µM | [5] 30 µM and 27.2 µM | [6] 35.1 µM and 6.23 µM | [7] 27.2 µM and 37.2 µM
inactive: [2] | [8]

O=S(=O)(OCC(F)(F)F)C(F)(F)C(F)(F)C(F)(F)C(F)(F)F
active: [1] 8.88 µM | [6] 3.48 µM
inactive: [1] | [2] | [3] | [4] | [5] | [6] | [7] | [8]

NC(=O)C(F)(F)C(F)(F)C(F)(F)C(F)F
not listed: [10]
inactive: all other assays above

OCC(O)CC(F)(F)C(F)(F)C(F)(F)C(F)(F)F (stereo not drawn)
inactive: [9] | [1] | [2] | [3] | [4] | [5] | [6] | [7] | [8]
active: [6] 0.153 µM

OCC(F)(F)C(F)(F)C(F)(F)CO
not listed: [10]
inactive: all other assays above
